Data reported in the supplement of paper PMC8371130.
Where a name gives a salt, the structure may show the parent alone.

Test system: HL-1
Assay: relative cell viability (CellTiter-Glo) vs DMSO control (% of DMSO control); higher = more viable cells
In short: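 HL-1 mouse atrial cardiomyocytes were seeded into 384-well plates at 1000 cells per well along with compounds at 40, 200, 1000 or 5000 nM in 0.01% DMSO. After one day, the cells were moved to a hypoxic workstation (1% O2) for 48 h and then reoxygenated for 24 h in a normal incubator, while others remained in normoxia for the same period. Cell viability was measured by CellTiter-Glo luminescence and normalised to vehicle-treated control cells.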

[1] = oxygen condition: hypoxia 48 h (1% O2) + reoxygenation 24 h, 40 nM
[2] = oxygen condition: hypoxia 48 h (1% O2) + reoxygenation 24 h, 200 nM
[3] = oxygen condition: hypoxia 48 h (1% O2) + reoxygenation 24 h, 1000 nM
[4] = oxygen condition: hypoxia 48 h (1% O2) + reoxygenation 24 h, 5000 nM
[5] = oxygen condition: normoxia 72 h, 40 nM
[6] = oxygen condition: normoxia 72 h, 200 nM
[7] = oxygen condition: normoxia 72 h, 1000 nM
[8] = oxygen condition: normoxia 72 h, 5000 nM

| Compound | relative cell viability [1] | relative cell viability [2] | relative cell viability [3] | relative cell viability [4] | relative cell viability [5] | relative cell viability [6] | relative cell viability [7] | relative cell viability [8] |
| --- | --- | --- | --- | --- | --- | --- | --- | --- |
| CCCCC(=O)N(Cc1ccc(-c2ccccc2-c2nnn[nH]2)cc1)[C@H](C(=O)O)C(C)C [Valsartan] | 104 | 97.5 | 80.6 | 51.6 | 98.1 | 95.6 | 93.8 | 45.1 |
| CCN1CC(CCN2CCOCC2)C(c2ccccc2)(c2ccccc2)C1=O (stereo not drawn) [Doxapram HCl] | 102 | 104 | 100 | 107 | 116 | 103 | 106 | 112 |
| Clc1ccc(COC(Cn2ccnc2)c2ccc(Cl)cc2Cl)c(Cl)c1 (stereo not drawn) [Miconazole] | 96.8 | 99.4 | 98.3 | 104 | 101 | 101 | 101 | 106 |
| COc1cc2nc(N(C)CCCNC(=O)C3CCCO3)nc(N)c2cc1OC (stereo not drawn) [Alfuzosin hydrochloride] | 103 | 106 | 99.9 | 106 | 103 | 107 | 114 | 112 |
| CC1=C(/C=C/C(C)=C/C=C/C(C)=C/C(=O)O)C(C)(C)CCC1 [Tretinoin] | 113 | 109 | 110 | 100 | 112 | 106 | 101 | 121 |
| C[C@H](CCC(=O)O)[C@H]1CC[C@H]2[C@@H]3CC[C@@H]4C[C@H](O)CC[C@]4(C)[C@H]3CC[C@]12C [Lithocholic acid] | 108 | 108 | 108 | 113 | 102 | 113 | 105 | 108 |
| CN(N=O)C(=O)N[C@@H](C=O)[C@@H](O)[C@H](O)[C@H](O)CO [Streptozotocin] | 103 | 103 | 99.8 | 109 | 99.9 | 109 | 104 | 102 |
| CCNC(=O)CCC/C=C\C[C@@H]1[C@@H](/C=C/[C@@H](O)CCc2ccccc2)[C@H](O)C[C@@H]1O [Bimatoprost] | 104 | 107 | 108 | 105 | 104 | 101 | 105 | 107 |
| NS(=O)(=O)c1cc(C(=O)O)c(NCc2ccco2)cc1Cl [Furosemide] | 116 | 105 | 108 | 112 | 106 | 101 | 111 | 106 |
| N#C[C@@H]1CCCN1C(=O)CNC12CC3CC(CC(O)(C3)C1)C2 [Vildagliptin] | 63.4 | 104 | 114 | 117 | 103 | 95.7 | 99 | 119 |
| OC[C@@H](O)[C@@H](O)[C@H](O)[C@H](O)CO [D-Mannitol] | 102 | 86.9 | 113 | 113 | 106 | 98.9 | 108 | 87.3 |
| CCC(=O)O[C@]1(C(=O)CCl)[C@@H](C)C[C@H]2[C@@H]3CCC4=CC(=O)C=C[C@]4(C)[C@@]3(F)[C@@H](O)C[C@@]21C [Clobetasol propionate] | 98.2 | 94.4 | 94.5 | 97.3 | 92.3 | 90.1 | 88.3 | 94.5 |
| CNC(=O)c1cc(Oc2ccc(NC(=O)Nc3ccc(Cl)c(C(F)(F)F)c3)c(F)c2)ccn1 [Regorafenib] | 107 | 113 | 109 | 114 | 110 | 110 | 114 | 134 |
| CCN(CC)CCNC(=O)c1c(C)[nH]c(/C=C2\C(=O)Nc3ccc(F)cc32)c1C [Sunitinib Malate] | 106 | 109 | 107 | 115 | 105 | 119 | 114 | 111 |
| Nc1nc(F)nc2c1ncn2[C@@H]1O[C@H](COP(=O)(O)O)[C@@H](O)[C@@H]1O [Fludarabine Phosphate] | 115 | 108 | 119 | 113 | 108 | 115 | 119 | 111 |
| CN(C)C(=N)NC(=N)N [Metformin hydrochloride] | 98.4 | 104 | 105 | 109 | 105 | 96.6 | 104 | 109 |

| Compound | relative cell viability [1] | relative cell viability [2] | relative cell viability [3] | relative cell viability [4] | relative cell viability [5] | relative cell viability [6] | relative cell viability [7] | relative cell viability [8] |
| --- | --- | --- | --- | --- | --- | --- | --- | --- |
| CCC1=C(C)CN(C(=O)NCCc2ccc(S(=O)(=O)NC(=O)N[C@H]3CC[C@H](C)CC3)cc2)C1=O [Glimepiride] | 93.1 | 96.3 | 95.2 | 106 | 88.9 | 77.4 | 94.7 | 105 |
| CS(=O)(=O)c1ccc(C2=C(c3ccccc3)C(=O)OC2)cc1 [Rofecoxib] | 104 | 97.5 | 103 | 107 | 105 | 94.4 | 107 | 109 |
| CC(CN(C)C)CN1c2ccccc2CCc2ccccc21 (stereo not drawn) [Trimipramine Maleate] | 103 | 105 | 111 | 111 | 99.2 | 101 | 102 | 94.2 |
| CCCC(CCC)C(=O)O [Valproic acid sodium salt] | 106 | 117 | 113 | 111 | 104 | 111 | 123 | 111 |
| C[C@]12CC[C@@H]3c4ccc(O)cc4C[C@@H](CCCCCCCCC[S+]([O-])CCCC(F)(F)C(F)(F)F)[C@H]3[C@@H]1CC[C@@H]2O (stereo partly drawn) [Fulvestrant] | 102 | 113 | 110 | 122 | 111 | 117 | 122 | 135 |
| O=C(O)C1=CO[C@@H](O[C@@H]2O[C@H](CO)[C@@H](O)[C@H](O)[C@H]2O)[C@@H]2C(CO)=CC[C@H]12 [Geniposidic acid] | 107 | 109 | 110 | 112 | 103 | 120 | 117 | 121 |
| O=c1c(-c2ccc(O)cc2)coc2cc(O)ccc12 [Daidzein] | 107 | 102 | 105 | 113 | 107 | 107 | 105 | 118 |
| CC(C)C[C@H](NC(=O)[C@H](Cc1ccccc1)NC(=O)c1cnccn1)B(O)O [Bortezomib] | 10.4 | 10 | 8.52 | 4.58 | 12.9 | 10.5 | 6.82 | 4.44 |
| CC(C)(Oc1ccc(CCNC(=O)c2ccc(Cl)cc2)cc1)C(=O)O [Bezafibrate] | 102 | 98.2 | 105 | 107 | 105 | 101 | 99.8 | 103 |
| COc1cc2ncnc(Nc3ccc(F)c(Cl)c3)c2cc1OCCCN1CCOCC1 [Gefitinib] | 106 | 114 | 122 | 100 | 101 | 112 | 99.4 | 100 |
| O=c1[nH]c(=O)n(C2CCCO2)cc1F (stereo not drawn) [Ftorafur] | 101 | 103 | 104 | 96.9 | 100 | 101 | 114 | 89.2 |
| Cc1nc2n(c(=O)c1CCN1CCC(c3noc4cc(F)ccc34)CC1)CCCC2O (stereo not drawn) [Paliperidone] | 106 | 107 | 106 | 104 | 104 | 109 | 105 | 118 |
| COC(=O)C1=C(C)NC(C)=C(C(=O)OC)C1c1ccccc1[N+](=O)[O-] [Nifedipine] | 96.4 | 77.6 | 85.4 | 63.7 | 105 | 80.7 | 75.6 | 59 |
| CC(C)(C)NC(=O)[C@H]1CC[C@H]2[C@@H]3CC[C@H]4NC(=O)C=C[C@]4(C)[C@H]3CC[C@]12C [Finasteride] | 100 | 106 | 106 | 117 | 115 | 110 | 111 | 113 |
| CN1CCC(=C2c3ccccc3C=Cc3ccccc32)CC1 [Cyproheptadine HCl] | 97.1 | 95.8 | 102 | 110 | 100 | 98.1 | 102 | 118 |
